Measured values reported in the supplement of paper PMC10849652.
Targets with a hit are over-represented here; the source holds about 7,900 in all. About 0.6% of all pairs of compound and target were hits. Unmarked numbers belong to inactive results.

Columns and labels:
Assay in all cases: log2 fold change, soluble protein after heating vs DMSO (PISA); higher = thermal stabilisation; K562 cells, 10 uM, 30 min; active = over 0.2 and 3.5 SD of the protein, either way, in both replicates (recomputed)
[1] = compound: CC1=C(C=C(C=C1)NC(=O)C2=CC(=CC=C2)C(C)(C)C#N)NC3=CC4=C(C=C3)N=CN(C4=O)C
Outline: (§1)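 Quantification of soluble protein used TMTpro 16plex LC-MS/MS, with channel sums equalised. Samples were the supernatant after 21,000xg for 90 min of pooled aliquots from K562 cells (2×10^6 cells/mL) treated with 10 μM compound for 30 min, heated for 3 min over 48°C-58°C, and extracted in PBS with 0.5% NP-40 at 4°C. Values, from duplicates, describe thermal stability against control samples on a log2 fold-change scale.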

[2] = compound: CC1=C(C=C(C=C1)NC(=O)C2=CC(=CC=C2)N(C)C)NC(=O)C3=CC=C(C=C3)O
Outline: as §1

[3] = compound: CC1=CC=C(C=C1)SC2=C3C=C(SC3=CN=C2)C(=O)N
Outline: as §1

[4] = compound: CC1=NC(=CC=C1)C2=C(N=C(N2)C(C)(C)C)C3=CC4=NC=CN=C4C=C3
Outline: as §1

[5] = compound: CCCCN(Cc1ccc(C(=O)NO)cc1)C(=O)Nc1ccccc1 [Nexturastat A]
Outline: as §1

[6] = compound: CCCS(=O)(=O)Nc1ccc(F)c(C(=O)c2c[nH]c3ncc(-c4ccc(Cl)cc4)cc23)c1F [vemurafenib]
Outline: as §1

[7] = compound: CCCS(=O)(=O)Nc1ccc(F)c(C(=O)c2c[nH]c3ncc(Cl)cc23)c1F
Outline: as §1

[8] = compound: CCCc1cc(C)[nH]c(=O)c1CNC(=O)c1cc(-c2ccnc(N3CCN(C)CC3)c2)cc2c1cnn2C(C)C
Outline: as §1

[9] = compound: CCN(CC)Cc1ccc2cc(COC(=O)Nc3ccc(C(=O)NO)cc3)ccc2c1 [givinostat]
Outline: as §1

[10] = compound: CCN(CCCOc1ccc2c(Nc3cc(CC(=O)Nc4cccc(F)c4)[nH]n3)ncnc2c1)CCOP(=O)(O)O [barasertib]
Outline: as §1

[11] = compound: CC[C@@H]1C(=O)N(C)c2cnc(Nc3ccc(C(=O)NC4CCN(C)CC4)cc3OC)nc2N1C1CCCC1
Outline: as §1

[12] = compound: CC[C@@H]1C(=O)N(C)c2cnc(Nc3ccc(C(=O)N[C@H]4CC[C@H](N5CCN(CC6CC6)CC5)CC4)cc3OC)nc2N1C(C)C [volasertib]
Outline: as §1

[13] = compound: CC[C@H](C)N1C=C(C2=C(C=C(C=C21)C3=CN=C(C=C3)N4CCNCC4)C(=O)NCC5=C(C=C(NC5=O)C)C)C
Outline: as §1

[14] = compound: CC[C@H](C)[C@@H](C(=O)N[C@@H]([C@@H](C)O)C(=O)N[C@@H](CC(C)C)C(=O)[C@]1(CO1)C)NC(=O)[C@H]([C@@H](C)CC)N(C)C(=O)C [epoxomicin]
Outline: as §1

[15] = compound: CCn1c(C(=O)N(C2CC2)C2CC2)cc2c3c(ncn3C)c(Nc3cc(C)n(C)n3)nc21
Outline: as §1

[16] = compound: CCn1cc(-c2ccnc3[nH]c(-c4cccc(CN(C)C)c4)cc23)c(-c2ccc(NC(=O)N(C)C)cc2)n1
Outline: as §1

[17] = compound: CN(C)CC(=O)Nc1ccc2[nH]c(=O)c3ccccc3c2c1
Outline: as §1

[18] = compound: CN(CCOC1=CC=C(C=C1)C[C@H]2C(=O)NC(=O)S2)C3=CC=CC=N3 (racemic) [rosiglitazone]
Outline: as §1

[19] = compound: CN1C2=C(C3=C1C(=O)N(N=C3)CC4=CC(=CC=C4)N)SC(=C2)S(=O)C
Outline: as §1

[20] = compound: CN1CCC(CNc2ccc3ncc(-c4cccc(OC(F)(F)F)c4)n3n2)CC1
Outline: as §1

Sequence of UniProt P48449 (P48449 whole entry, looked up): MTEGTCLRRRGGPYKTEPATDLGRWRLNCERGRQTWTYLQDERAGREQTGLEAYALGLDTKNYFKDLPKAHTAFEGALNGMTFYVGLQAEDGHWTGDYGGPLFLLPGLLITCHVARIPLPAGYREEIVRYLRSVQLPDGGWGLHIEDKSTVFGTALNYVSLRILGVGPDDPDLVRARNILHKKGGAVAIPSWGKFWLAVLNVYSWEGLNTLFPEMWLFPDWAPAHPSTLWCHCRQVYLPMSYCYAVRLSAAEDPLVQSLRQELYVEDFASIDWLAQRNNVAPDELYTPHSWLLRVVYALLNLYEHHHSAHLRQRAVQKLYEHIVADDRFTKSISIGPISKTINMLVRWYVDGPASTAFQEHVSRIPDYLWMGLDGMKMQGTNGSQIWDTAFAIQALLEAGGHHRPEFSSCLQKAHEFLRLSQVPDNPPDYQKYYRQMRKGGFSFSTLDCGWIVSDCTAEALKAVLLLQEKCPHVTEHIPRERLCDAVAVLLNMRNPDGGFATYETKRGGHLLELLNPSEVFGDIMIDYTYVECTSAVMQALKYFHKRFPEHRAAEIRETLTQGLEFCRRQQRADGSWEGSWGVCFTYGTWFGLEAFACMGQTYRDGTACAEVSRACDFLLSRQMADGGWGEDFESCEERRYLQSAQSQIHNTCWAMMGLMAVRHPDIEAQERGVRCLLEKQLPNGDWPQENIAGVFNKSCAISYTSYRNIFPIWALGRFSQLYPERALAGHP
Sequence of UniProt O95373 (O95373 whole entry, looked up): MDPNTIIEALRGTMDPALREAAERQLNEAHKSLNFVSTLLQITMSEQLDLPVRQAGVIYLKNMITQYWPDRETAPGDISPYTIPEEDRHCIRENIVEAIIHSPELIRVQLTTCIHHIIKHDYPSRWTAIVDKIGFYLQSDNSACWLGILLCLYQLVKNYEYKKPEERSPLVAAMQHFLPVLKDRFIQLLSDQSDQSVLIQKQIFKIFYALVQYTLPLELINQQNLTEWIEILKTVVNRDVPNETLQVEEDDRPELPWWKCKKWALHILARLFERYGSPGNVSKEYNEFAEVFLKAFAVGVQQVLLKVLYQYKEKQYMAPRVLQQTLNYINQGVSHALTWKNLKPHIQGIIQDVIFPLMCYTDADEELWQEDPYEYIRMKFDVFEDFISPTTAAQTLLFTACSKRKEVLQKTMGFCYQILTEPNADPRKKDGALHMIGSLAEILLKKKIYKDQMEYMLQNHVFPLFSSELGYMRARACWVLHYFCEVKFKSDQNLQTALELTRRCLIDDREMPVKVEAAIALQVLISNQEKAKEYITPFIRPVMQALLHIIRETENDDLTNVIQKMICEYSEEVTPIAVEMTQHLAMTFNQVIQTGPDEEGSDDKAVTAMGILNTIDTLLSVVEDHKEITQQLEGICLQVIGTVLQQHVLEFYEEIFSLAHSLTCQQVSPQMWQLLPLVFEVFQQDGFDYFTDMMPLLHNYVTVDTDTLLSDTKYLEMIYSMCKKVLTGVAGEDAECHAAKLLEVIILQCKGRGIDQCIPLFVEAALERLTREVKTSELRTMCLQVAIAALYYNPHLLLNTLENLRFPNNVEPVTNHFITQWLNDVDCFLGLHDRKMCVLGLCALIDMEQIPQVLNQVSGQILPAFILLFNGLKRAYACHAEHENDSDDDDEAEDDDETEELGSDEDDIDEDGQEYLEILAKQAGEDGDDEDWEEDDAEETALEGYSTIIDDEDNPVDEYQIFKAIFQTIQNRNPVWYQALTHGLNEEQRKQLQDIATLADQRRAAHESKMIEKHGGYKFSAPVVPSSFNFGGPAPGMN
Sequence of UniProt Q7L2J0 (Q7L2J0 whole entry, looked up): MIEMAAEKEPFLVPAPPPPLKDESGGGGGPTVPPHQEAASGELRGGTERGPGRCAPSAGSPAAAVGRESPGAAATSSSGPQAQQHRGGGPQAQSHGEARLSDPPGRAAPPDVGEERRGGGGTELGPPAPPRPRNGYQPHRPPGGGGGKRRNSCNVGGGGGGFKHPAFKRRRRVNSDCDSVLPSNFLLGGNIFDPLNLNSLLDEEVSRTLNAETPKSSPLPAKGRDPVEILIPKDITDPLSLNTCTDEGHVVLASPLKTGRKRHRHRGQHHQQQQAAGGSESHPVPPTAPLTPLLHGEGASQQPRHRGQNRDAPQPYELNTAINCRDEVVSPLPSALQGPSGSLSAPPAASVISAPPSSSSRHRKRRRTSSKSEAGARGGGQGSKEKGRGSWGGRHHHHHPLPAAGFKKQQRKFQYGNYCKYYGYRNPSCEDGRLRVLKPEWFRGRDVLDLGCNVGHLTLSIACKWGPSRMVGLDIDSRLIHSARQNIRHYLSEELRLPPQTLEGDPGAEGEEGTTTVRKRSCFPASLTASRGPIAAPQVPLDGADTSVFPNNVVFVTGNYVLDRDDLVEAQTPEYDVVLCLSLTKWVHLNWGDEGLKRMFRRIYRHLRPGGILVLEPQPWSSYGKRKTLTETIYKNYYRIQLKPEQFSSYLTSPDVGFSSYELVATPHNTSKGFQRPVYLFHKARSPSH
Sequence of UniProt Q6P1A2 (Q6P1A2 whole entry, looked up): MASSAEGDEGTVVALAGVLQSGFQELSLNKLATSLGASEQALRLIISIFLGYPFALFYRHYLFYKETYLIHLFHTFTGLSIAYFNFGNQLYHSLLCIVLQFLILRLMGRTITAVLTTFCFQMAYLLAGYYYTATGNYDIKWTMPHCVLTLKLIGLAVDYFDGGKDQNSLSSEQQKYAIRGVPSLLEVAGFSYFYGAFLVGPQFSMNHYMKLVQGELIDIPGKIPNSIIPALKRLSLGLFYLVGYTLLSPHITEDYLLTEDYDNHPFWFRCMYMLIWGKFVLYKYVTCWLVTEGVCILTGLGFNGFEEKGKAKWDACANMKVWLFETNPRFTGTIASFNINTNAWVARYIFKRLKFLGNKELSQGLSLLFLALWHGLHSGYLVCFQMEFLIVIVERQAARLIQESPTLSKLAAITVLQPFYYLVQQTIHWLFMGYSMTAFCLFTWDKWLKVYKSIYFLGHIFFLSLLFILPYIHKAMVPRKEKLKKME
Sequence of UniProt P14174 (P14174 whole entry, looked up): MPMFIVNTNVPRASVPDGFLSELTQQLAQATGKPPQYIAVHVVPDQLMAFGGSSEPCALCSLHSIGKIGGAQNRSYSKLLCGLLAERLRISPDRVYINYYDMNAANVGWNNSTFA
Sequence of UniProt Q8IW41 (Q8IW41 whole entry, looked up): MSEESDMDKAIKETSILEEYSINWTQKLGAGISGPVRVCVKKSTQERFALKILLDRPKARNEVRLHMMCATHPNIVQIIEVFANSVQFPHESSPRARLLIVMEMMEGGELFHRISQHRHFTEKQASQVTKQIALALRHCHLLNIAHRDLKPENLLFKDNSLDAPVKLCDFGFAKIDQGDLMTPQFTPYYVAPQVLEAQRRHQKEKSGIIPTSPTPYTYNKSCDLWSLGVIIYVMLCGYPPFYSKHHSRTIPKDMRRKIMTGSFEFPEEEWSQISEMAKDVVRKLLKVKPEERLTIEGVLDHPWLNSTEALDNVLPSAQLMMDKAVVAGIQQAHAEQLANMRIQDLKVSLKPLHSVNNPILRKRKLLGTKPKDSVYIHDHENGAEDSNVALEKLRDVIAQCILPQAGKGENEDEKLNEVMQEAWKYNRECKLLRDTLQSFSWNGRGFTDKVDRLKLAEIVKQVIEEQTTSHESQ
Sequence of UniProt O95372 (O95372 whole entry, looked up): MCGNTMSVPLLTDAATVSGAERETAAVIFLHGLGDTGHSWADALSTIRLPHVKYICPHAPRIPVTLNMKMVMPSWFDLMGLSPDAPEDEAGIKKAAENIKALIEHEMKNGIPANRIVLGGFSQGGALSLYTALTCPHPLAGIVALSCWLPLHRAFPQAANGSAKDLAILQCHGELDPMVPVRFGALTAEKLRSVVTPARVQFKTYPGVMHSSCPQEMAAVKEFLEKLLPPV
Sequence of UniProt Q9UGP4 (Q9UGP4 whole entry, looked up): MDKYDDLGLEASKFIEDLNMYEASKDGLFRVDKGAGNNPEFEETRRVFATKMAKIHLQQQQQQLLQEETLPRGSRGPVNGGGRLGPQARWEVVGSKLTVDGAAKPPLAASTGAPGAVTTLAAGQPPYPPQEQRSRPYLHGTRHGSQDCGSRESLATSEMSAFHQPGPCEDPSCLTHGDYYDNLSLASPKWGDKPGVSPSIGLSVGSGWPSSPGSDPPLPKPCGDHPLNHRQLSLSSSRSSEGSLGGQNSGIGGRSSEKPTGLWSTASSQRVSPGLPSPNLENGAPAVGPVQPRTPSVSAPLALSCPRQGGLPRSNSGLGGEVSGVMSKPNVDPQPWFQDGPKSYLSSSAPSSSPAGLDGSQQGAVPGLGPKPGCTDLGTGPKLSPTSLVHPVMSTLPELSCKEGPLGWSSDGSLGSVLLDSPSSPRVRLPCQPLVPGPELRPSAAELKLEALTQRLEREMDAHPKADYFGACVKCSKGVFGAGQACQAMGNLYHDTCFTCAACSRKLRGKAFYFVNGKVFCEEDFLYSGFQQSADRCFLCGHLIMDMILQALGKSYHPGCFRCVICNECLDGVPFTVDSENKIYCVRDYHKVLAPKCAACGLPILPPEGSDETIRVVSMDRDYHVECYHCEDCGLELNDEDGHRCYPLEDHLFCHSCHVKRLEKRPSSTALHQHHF
Sequence of UniProt P07948 (P07948 whole entry, looked up): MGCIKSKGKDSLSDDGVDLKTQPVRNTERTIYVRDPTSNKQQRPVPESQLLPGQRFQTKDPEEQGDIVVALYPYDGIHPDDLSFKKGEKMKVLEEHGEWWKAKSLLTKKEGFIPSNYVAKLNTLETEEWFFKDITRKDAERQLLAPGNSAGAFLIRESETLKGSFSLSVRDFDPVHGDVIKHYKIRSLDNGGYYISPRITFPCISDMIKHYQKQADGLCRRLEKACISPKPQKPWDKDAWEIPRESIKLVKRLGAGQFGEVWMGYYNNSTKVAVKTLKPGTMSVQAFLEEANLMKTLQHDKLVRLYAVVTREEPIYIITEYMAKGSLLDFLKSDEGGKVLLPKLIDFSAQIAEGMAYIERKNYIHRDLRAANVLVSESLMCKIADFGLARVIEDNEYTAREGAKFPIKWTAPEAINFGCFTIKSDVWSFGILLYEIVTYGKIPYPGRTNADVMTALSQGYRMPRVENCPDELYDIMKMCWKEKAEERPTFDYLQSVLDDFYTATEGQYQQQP

Target | log2 fold change [1] | log2 fold change [2] | log2 fold change [3] | log2 fold change [4] | log2 fold change [5] | log2 fold change [6] | log2 fold change [7] | log2 fold change [8] | log2 fold change [9] | log2 fold change [10] | log2 fold change [11] | log2 fold change [12] | log2 fold change [13] | log2 fold change [14] | log2 fold change [15] | log2 fold change [16] | log2 fold change [17] | log2 fold change [18] | log2 fold change [19] | log2 fold change [20]
LIMD1 (UniProt Q9UGP4) | 0 | 0.009 | 0.037 | -0.012 | -0.022 | 0.024 | 0.084 | 0.019 | 0.02 | -0.017 | -0.055 | -0.245 (active) | 0.042 | -0.018 | 0.026 | 0.002 | 0.015 | 0.064 | -0.028 | -0.043
MIF (UniProt P14174) | 0.056 | -0.014 | 0.056 | 0.098 | -0.29 | -0.009 | -0.047 | -0.076 | -0.113 | -0.009 | 0.025 | 0.021 | -0.096 | 0.454 (active) | 0.015 | 0.081 | 0.025 | -0.012 | -0.038 | 0.211
KIF13A isoform 4 (UniProt Q9H1H9) | 0.035 |  |  |  |  |  |  |  |  |  |  |  |  |  |  |  |  |  |  | 
IPO7 (UniProt O95373) | 0.004 | -0.007 | 0.035 | 0.035 | 0.009 | 0.025 | 0.081 | -0.007 | 0.009 | 0.047 | -0.248 (active) | -0.542 (active) | 0.067 | -0.007 | 0.008 | -0.038 | 0.051 | 0.067 | -0.011 | -0.248 (active)
LYPLA2 (UniProt O95372) | 0.043 | -0.131 | 0.082 | -0.056 | -0.071 | 0.132 | 0.038 | -0.001 | -0.055 | -0.099 | 0.049 | -0.033 | 0.018 | 0.521 (active) | 0.025 | -0.05 | 0.108 | -0.021 | -0.053 | 0.098
MGST3 (UniProt O14880) | -0.029 | 0.005 | 0 | -0.049 | 0.015 | -0.037 | -0.011 | -0.057 | 0.003 | 0.003 | -0.005 | 0.048 | -0.107 | -0.016 | 0.066 | -0.047 | -0.017 | -0.043 | -0.027 | 0.097
LYN (UniProt P07948) | 0.195 | -0.053 | -0.036 | 0.037 | 0.293 | -0.016 | -0.143 | -0.22 | 0.211 | -0.057 | -0.016 | -0.023 | 0.033 | 0.039 | 0.037 | -0.095 | -0.024 | -0.009 | 0.144 | -0.03
MGST1 (UniProt P10620) | 0.062 | 0.044 | -0.017 | 0.017 | -0.07 | 0.067 | -0.007 | -0.093 | -0.027 | -0.035 | 0.037 | 0.039 | -0.043 | 0.003 | -0.025 | -0.158 | 0.012 | -0.037 | -0.079 | 0.086
KLC2 (UniProt Q9H0B6) | 0.025 | -0.055 | 0.021 | 0.015 | 0.001 | 0.012 | 0.096 | 0.001 | 0.044 | 0.006 | -0.03 | -0.059 | 0.038 | 0.015 | -0.046 | 0.02 | -0.003 | 0.057 | -0.013 | -0.131
LSS (UniProt P48449) | -0.032 | -0.122 | -0.071 | 0.054 | 0.012 | 0.03 | 0.073 | 0 | 0.766 (active) | 0.382 | 0.024 | 0.719 (active) | 0.074 | 0.129 | -0.056 | -0.024 | 0.055 | 0.077 | -0.025 | 0.384
IWS1 (UniProt Q96ST2) | -0.083 | 0.007 | -0.015 | -0.02 | 0.029 | 0.046 | -0.003 | -0.017 | 0.051 | 0.002 | 0.048 | 0.034 | 0.029 | 0.006 | -0.14 | 0.021 | 0.046 | 0.029 | 0 | -0.054
LPCAT3 (UniProt Q6P1A2) | 0.289 (active) | -0.029 | 0.052 | 0.033 | -0.226 | -0.019 | 0.036 | 0.089 | 0.031 | -0.005 | 0.146 | -0.026 | -0.008 | -0.005 | 0.062 | -0.063 | 0.087 | -0.042 | -0.093 | -0.202
MAPKAPK5 (UniProt Q8IW41) | 0.004 | -0.02 | -0.015 | 0.013 | 0.003 | 0.028 | 0.11 | 0.038 | 0.225 | -0.03 | 0.009 | -0.007 | -0.023 | 0.045 | -0.092 | -0.132 | -0.123 | -0.046 | -0.112 | -0.033
KPNA4 (UniProt O00629) | 0.016 | 0.007 | 0.017 | 0.045 | -0.008 | 0.031 | 0.038 | 0.023 | 0.006 | 0.007 | -0.008 | -0.251 | 0.033 | -0.008 | 0.038 | 0.029 | 0 | 0.01 | -0.066 | -0.052
MEPCE (UniProt Q7L2J0) | 0.077 | 0.025 | -0.014 | -0.252 | -0.057 | 0.062 | 0.083 | 0.05 | -0.04 | 0.025 | -0.07 | -0.209 | 0.052 | -0.053 | 0.009 | -0.013 | 0.061 | -0.019 | 0.007 | -0.051
LARP7 isoform 3 (UniProt Q4G0J3) | -0.011 | 0.054 | -0.03 | -0.053 | 0.016 | 0.027 | 0.045 | 0.004 | -0.03 | 0 | -0.047 | -0.155 | 0.051 | -0.081 | 0.034 | -0.032 | 0.064 | 0.003 | 0.014 | -0.075
KCT2 (UniProt Q8NC54) | 0.104 | 0.007 | 0.006 | 0.017 | -0.102 | -0.013 | -0.011 | -0.008 | -0.108 | -0.025 | -0.312 | -0.076 | -0.006 | -0.063 | 0.089 | -0.03 | 0.064 | 0.009 | -0.051 | -0.037
